# Values without a mark were called inactive. No rule for the calls is given here.
# Molecular target: Pantothenate synthetase (Mycobacterium tuberculosis (strain ATCC 25618 / H37Rv)) (UniProt P9WIL5)
# Assay: Coupled enzyme confirmation of inhibitors against recombinant Mtb PanC (AID 375);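 also: 0% = full reaction with vehicle and 100% = no enzyme background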
# Details: coupled enzyme assay; at 10 µM, active compounds read high
# Sequence of Pantothenate synthetase (Mycobacterium tuberculosis (strain ATCC 25618 / H37Rv)) (P9WIL5 whole entry, looked up): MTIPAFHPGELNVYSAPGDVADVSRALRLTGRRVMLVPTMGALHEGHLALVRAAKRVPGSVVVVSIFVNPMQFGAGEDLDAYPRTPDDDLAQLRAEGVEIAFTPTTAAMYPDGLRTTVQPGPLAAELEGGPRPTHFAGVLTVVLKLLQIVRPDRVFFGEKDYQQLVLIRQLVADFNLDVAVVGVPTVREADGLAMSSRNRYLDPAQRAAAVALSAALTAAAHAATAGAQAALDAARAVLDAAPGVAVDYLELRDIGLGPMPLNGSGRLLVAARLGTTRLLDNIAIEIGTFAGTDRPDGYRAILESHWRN
row,SMILES,inhibition [%]
1,O=C(NCC1CCCO1)c1cccc(N2CCCC2=O)c1 (stereo not given),0
2,Cn1cccc1Cc1nnc(SCC(=O)Nc2ccc(F)cc2)n1-c1ccc(F)cc1,4
3,COc1ccc(-c2noc(CN3CCC(Cc4ccccc4)CC3)n2)cc1,0
4,O=C(NCCN1CCN(c2ccccc2)CC1)c1ccc(NC(=O)C2CCCO2)cc1 (stereo not given),2
5,COc1ccc(OC)c(N2Cc3cc(C)c(C)cc3C2)c1,3
6,Cc1cc(C)c2c(CC(=O)NCc3ccco3)coc2c1,0
7,C=CCn1c(SCC(=O)Nc2ccccc2OC)nnc1-c1ccccn1,3
8,Cc1cc2ncc(C(=O)Nc3ccccc3)c(C)n2n1,7
9,CCOc1ncccc1C(=O)Nc1ccc(Cl)cc1,2
10,COc1cccc(NC(=O)c2nc3nc(C)cc(C(F)F)n3n2)c1,0
11,Cc1cc(C)c2c(=O)n(CC(=O)NCCCN3CCN(c4ccccc4F)CC3)sc2n1,0
12,CSc1nc(C)cc(OCC(=O)N2CCOCC2)n1,0
13,c1cncc(-c2nc3c4ccccc4nc(N4CCC(N5CCCCC5)CC4)n3n2)c1,0
14,CCOC(=O)C1CCCN(C(=O)c2cc(=O)c3ccccc3o2)C1 (stereo not given),5
15,O=C(c1ccco1)N1CCN(C2=NS(=O)(=O)c3ccccc32)CC1,0
16,Cc1cccc(NC(=O)c2cc3n(n2)C(C(F)(F)F)CC(c2ccc4c(c2)OCO4)N3)c1 (stereo not given),4
17,OC[C@H]1O[C@@H](n2cnc3c(NC4CCCC4)ncnc32)[C@H](O)[C@@H]1O,1
18,Cc1nc2ccc(S(=O)(=O)NC(C(=O)N3CCCC3)C(C)C)cc2s1 (stereo not given),0
19,COc1ccc(NC(C)=O)cc1NC(=O)CN1CCN(c2ccccn2)CC1,0
20,CCOC(=O)Cn1c(N2CCOCC2)nc2c1c(=O)[nH]c(=O)n2C,5

row,SMILES,inhibition [%]
1,Cc1cccc(NC(=O)c2ccccc2O)c1C,0
2,CC(C)c1ccc(C(O)c2cnc(C(C)C)n2C)cc1 (stereo not given),1
3,CCC1(CC)NC(=O)NC1=O,0
4,Nn1c(SCC(=O)Nc2ccc3c(c2)OCO3)nnc1C1CC1,4
5,O=C(NCC(c1cccnc1)N1CCOCC1)c1cccs1 (stereo not given),0
6,CCOc1ccc(-c2nnc(SCC(=O)N3CCN(c4ccccc4)CC3)o2)cc1,0
7,Cc1[nH]nc2c1C1(CCN(C(=O)c3ccccc3)CC1)C(C#N)=C(N)O2,0
8,Cc1cc(C)n(-c2cc(N3CCOCC3)nc(-c3ccccc3)n2)n1,2
9,COc1cccc(-c2noc(C3CCCN(C(=O)Cc4ccccc4)C3)n2)c1 (stereo not given),0
10,Cc1nc2ncnn2c(N2CCC(C(=O)NC3CCCC3)CC2)c1Cc1ccccc1,1
11,CN=Cc1cc(-c2ccccc2)sc1O,0
12,Cc1c(C(=O)Nc2cnccn2)oc2ccccc12,1
13,CCOC(=O)c1ccc(NC(=O)CSC2=NC(=O)C(CC)C(=O)N2)cc1 (stereo not given),3
14,COc1ccc(Cn2c(CCCO)nc3ccccc32)cc1OC,0
15,O=C(CSc1nnc(CNC(=O)c2cccs2)o1)Nc1cccc(C(F)(F)F)c1,0
16,Cc1cc2c(=O)n(CC(=O)N3CCN(c4ccccc4)CC3)cnc2s1,0
17,COC(=O)COc1ccc(S(=O)(=O)NCCC2=CCCCC2)cc1,2
18,O=S(=O)(Nc1ccc2c(c1)OCO2)c1ccc(Br)s1,0
19,CC(=O)OCC(=O)[C@@]1(O)CC[C@H]2[C@@H]3CCC4=CC(=O)CC[C@]4(C)[C@H]3C(=O)C[C@@]21C,0
20,Cc1ccc(CNC(=O)C2CCCN(S(=O)(=O)c3cccnc3)C2)cc1 (stereo not given),0
